Experimental findings from PubChem BioAssay (NCI) are described below.

Each structure is given as a SMILES string. Compounds without any hit were thinned out: in the full panel of roughly 83,000, 20% have a hit.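 Plates (96-well) were seeded with cells, treated with compound at one concentration, and incubated for 48 hours before percent growth was determined.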 The source made the active and inactive calls. How the source made its calls: active means growth percent below 10; inactive means the rest.

The test relates to MOLT-4 leukemia. The test is described as follows: NCI-60 one-dose screen, 48 h (100 = growth as untreated, 0 = no growth, -100 = all killed). The note with it: 10 µM unless noted.
`COc1ccc(/C=C2\CCCC3=C2N=C2SC=NN2C3c2ccc(OC)c(OC)c2)cc1OC` (stereo not given): the growth was 54.7% (inactive).
Regarding `COc1cc(CCNc2cnc3cc(N)cc(N)c3n2)cc(OC)c1`, the growth was 5.61% (active).
Then `O=C(CCl)c1ccc2c(c1)CCCC2`, with 68.6% (inactive); and `Cc1ccc(C(=O)Nc2ccc(CN3CCN(C)CC3)c(C(F)(F)F)c2)cc1C#Cc1cnc(N)c2ccc(F)cc12`, with -67.1% (active).
Consider `Cc1ccc(C(=O)Nc2ccc(CN3CCN(C)CC3)c(C(F)(F)F)c2)cc1C#Cc1cncc2ncccc12`, for which the growth was -58.9% (active).
On to `O=C(Nc1ccc(-n2cc(-c3ccncc3)c(-c3ccc(Cl)c(O)c3)n2)cc1)c1cc(C(F)(F)F)cc(C(F)(F)F)c1`, for which the growth was 55.6% (inactive).
The figure for `CCCCCCCCCC(C)NC(=O)CCl` (stereo not given) is 72.1% (inactive).
The figure for `CCCCCCCCC(=O)Nc1ccc(O)cc1` is 57.9% (inactive); for `COc1ccc(-c2nc(SCC(C)C)nc(Nc3ccccc3)c2C#N)cc1` it is 88.2% (inactive).
On to `N#Cc1ccc(NC2c3ccccc3CC2O)cc1` (stereo not given), for which the growth is 91.5% (inactive).
As to `N#CCCCCCCCCCCC#N`, the growth was 105% (inactive).
The figure for `CCOC(=O)c1ccc2n1CCCc1cnc(NC(C)=O)nc1-2` is 108% (inactive); for `O=C(/C(Br)=C/c1ccccc1)c1ccccc1` it is -25.2% (active); for `COc1ccc2c(N)ncc(C#Cc3cc(C(=O)Nc4ccc(CN5CCN(C)CC5)c(C(F)(F)F)c4)cnc3C)c2c1` it is -36.6% (active).
With `CCCCCCCCCCCC(=O)OC(C)C(=O)Nc1ccccc1` (stereo not given), the growth was 96.1% (inactive).
